Experimental data: PubChem BioAssay AID1239 (SRMLSC, 2008)
Screen size: about 190,000 compounds; about 3,100 (1.6%) were called active. No stated cut-off is given here; in the data, active means fold change above about 3.3; inconclusive means no clear call, values can overlap the other calls; inactive means below that. This excerpt belongs to a sample that is enriched for actives.

Assay: activators of NF-kB expression in neurons, primary screen, cell-based, HTS (AID 1239)
Details: human neuronal cells, NF-kB reporter expression; at 12.5 µM; active compounds read high

Row | Compound | fold change
1 | COc1ccc(N2C(=O)/C(=C\c3ccco3)N=C2SCC(N)=O)cc1Cl | 1.3 (inactive)
2 | CC(=O)c1ccc(N=C2SCCCN2C(=O)C2CCCCC2)cc1 | 1.75 (inactive)
3 | Cc1ccc2cc3cc(C(=O)N4CCCCCC4)oc3nc2c1 | 4.26 (active)
4 | Cc1ccccc1N1C(=O)C(Oc2ccc(Cl)cc2)C1CNCC1CCCO1 (configuration not stated) | 1.25 (inactive)
5 | CC1CCCN(CC(O)COc2ccc3c(c2)OCO3)C1 (configuration not stated) | 1.2 (inactive)
6 | CCOC(=O)C1(Cc2ccccc2C(F)(F)F)CCN(C(=O)c2cc(C)n(C)n2)CC1 | 1.81 (inactive)
7 | CCc1ccc(-c2nn(-c3ccccc3)cc2CSC(=N)N)cc1 | 6.66 (active)
8 | O=C(NCCc1ccccc1)c1ccc(NC2=NC3CS(=O)(=O)CC3S2)cc1 (configuration not stated) | 1.1 (inactive)
9 | Cn1nnnc1SCC(=O)Nc1nc2ccccc2s1 | 1.74 (inactive)
10 | O=C(Nc1ccc2oc(-c3ccccc3F)nc2c1)c1ccco1 | 5.05 (active)
11 | CCOC(=O)c1sc2nc(SC)nc(-c3ccccc3)c2c1N | 1.18 (inactive)
12 | CCOC(=O)N1CCN(Cc2nc3c(c(=O)n(C)c(=O)n3C)n2Cc2ccccc2)CC1 | 1.26 (inactive)
13 | CC(C)c1ccc(NC(=O)NC2CCCCC2)cc1 | 5.47 (active)
14 | Cc1cc(C)nc(N/N=C/c2c(C)oc3ccccc23)n1 | 1.11 (inactive)
15 | COc1ccc(CNc2c(CO)cnc3c2cnn3C)cc1 | 1.06 (inactive)
16 | Cc1c(NC(=O)Nc2ccccc2)cccc1[N+](=O)[O-] | 1.43 (inactive)
17 | O=C(O)/C=C/c1ccc(S(=O)(=O)N2CCCCCC2)cc1 | 1.17 (inactive)
18 | Cc1ccc(C(=O)NN(CCC#N)C2=NS(=O)(=O)c3ccccc32)cc1 | 1.06 (inactive)
19 | COc1ccc(C(=O)NC2CCN(C(=S)NCCc3ccccc3)CC2)cc1 | 0.91 (inactive)
20 | COC(=O)c1sc2[nH]c(=S)n(N)c(=O)c2c1C | 1.19 (inactive)
21 | CCCCSc1nc2ccccc2[nH]1 | 2.06 (inactive)
22 | O=C(Nc1nc2ccc(S(=O)(=O)N3CCCC3)cc2s1)C1CCCO1 (configuration not stated) | 0.92 (inactive)
23 | O=Cc1ccc(Oc2cccc(C(F)(F)F)c2)nc1 | 1.2 (inactive)

Row | Compound | fold change
24 | O=c1[nH]c2cccnc2n(CCNc2ncc(C(F)(F)F)cc2Cl)c1=O | 1.12 (inactive)
25 | CN(c1ccc(C(=O)NCc2ccccn2)cc1)S(C)(=O)=O | 1.11 (inactive)
26 | O=c1oc2ccccc2cc1-c1csc(Nc2ccc(O)cc2)n1 | 7.39 (active)
27 | COc1ccc(C2=Nc3cc(C)ccc3OC2)cc1 | 6.75 (active)
28 | CN1CCN(/N=C2/C(=O)Nc3ccc([N+](=O)[O-])cc32)CC1 | 1.3 (inactive)
29 | CC(C)N1CCC(NC(=O)Nc2ccccc2)CC1 | 1.04 (inactive)
30 | O=C(O)Cc1sc(-c2ccccc2)nc1-c1cccs1 | 1.28 (inactive)
31 | CC(=O)c1ccc(N2CCN(CC(=O)Nc3ccccc3N3CCOCC3)CC2)cc1 | 1 (inactive)
32 | O=C(CCc1nnc(CCCCc2ccccc2)o1)NC(c1cccnc1)C(F)(F)F (configuration not stated) | 0.86 (inactive)
33 | Cc1ccc(S(=O)(=O)Nc2nc3ccccc3s2)cc1[N+](=O)[O-] | 1.51 (inactive)
34 | OCC(O)CN(c1ccccc1)c1ccccc1 (configuration not stated) | 1.39 (inactive)
35 | CN1CCCC(OC(=O)COc2ccc(Br)cc2)C1 (configuration not stated) | 1.11 (inactive)
36 | Cc1cc(C)c2nc(NC(=O)C3CCCO3)sc2c1 (configuration not stated) | 6.22 (active)
37 | O=C1CCCC2=C1C(c1cccs1)CC(=O)N2c1ccc(F)cc1 (configuration not stated) | 1.01 (inactive)
38 | O=C(O)c1ccc(NC(=O)c2cn(-c3ccccc3)nc2-c2ccc(Cl)cc2)cc1 | 1.11 (inactive)
39 | COc1ccc(NC(C)=O)cc1NC(=O)CN1CCN(C2c3ccccc3-c3ccccc32)CC1 | 3.62 (active)
40 | COC(=O)c1sc(NC(=O)c2csc3c2CCCC3)nc1C | 4.92 (active)
41 | CCCCOc1ccc(-c2nnc(-c3ccco3)o2)cc1 | 3.49 (active)
42 | CCOC(=O)Cc1csc(NC(=O)COc2ccc3c(C)cc(=O)oc3c2)n1 | 0.61 (inactive)
43 | O=C(Nc1ccc(Br)cn1)c1ccc([N+](=O)[O-])cc1Cl | 3.54 (active)
44 | COc1ccc(-c2nn(-c3ccccc3)cc2CN2CCCO2)c(F)c1 | 1.16 (inactive)
45 | CCCCC(O)(CCCC)C(=O)NN(C(=O)CCl)c1ccccc1 | 4.9 (active)
46 | CC(=O)Nc1ccc(-c2csc(NC(=O)Nc3ccccc3)n2)cc1 | 1.32 (inactive)

Row | Compound | fold change
47 | NC(=O)c1ccc(NC(=O)COC(=O)C(Cc2ccccc2)NC(=O)c2ccccc2)cc1 (configuration not stated) | 0.99 (inactive)
48 | Cc1ccc(OCC(=O)NC(C)c2ccccc2)c([N+](=O)[O-])n1 (configuration not stated) | 1.1 (inactive)
49 | COC(=O)c1ccc(CN2CCC(CO)(Cc3ccc(OC)cc3)CC2)cc1 | 1.33 (inactive)
50 | CCOC(=O)CSc1nnc(-c2ccncc2)o1 | 1.05 (inactive)
51 | NC(=O)Cc1nc2scc(-c3ccc(Cl)cc3)c2c(=O)[nH]1 | 0.99 (inactive)
52 | C=CCn1c(CCNC(=O)c2ccccc2F)nnc1SCC(=O)Nc1ccc(OC)cc1 | 1.12 (inactive)
53 | O=C(Nc1cc2ccccc2oc1=O)C1CCCCC1 | 4.4 (active)
54 | COc1ccc(-c2nnc3ccc(SCc4ccccc4)nn23)cc1 | 0.97 (inactive)
55 | COc1ccc(CC(=O)NC(C)CCc2ccccc2)cc1 (configuration not stated) | 1.03 (inactive)
56 | C/C(=N/O)c1ccc(N2C(=O)C3C4C=CC(C3C2=O)C2C3C(=O)N(c5ccc(/C(C)=N/O)cc5)C(=O)C3C42)cc1 (configuration not stated) | 1.33 (inactive)
57 | Cc1cc(NC(=O)CSCc2ccccc2C)no1 | 1.25 (inactive)
58 | O=C(Nc1cccc(Cl)c1N1CCOCC1)c1ccc2c(c1)OCCO2 | 0.72 (inactive)
59 | COc1ccc2oc(-c3cccc(NC(=O)CSc4ccc(Cl)cc4)c3)nc2c1 | 5.09 (active)
60 | CC(O)CNCCOc1cccc(Oc2ccccc2)c1 (configuration not stated) | 1.14 (inactive)
61 | Cc1ccc(C(=O)Nc2cccc3ncccc23)cc1[N+](=O)[O-] | 1.38 (inactive)
62 | COc1ccc(C(=O)CSc2nnnn2C)c(OC)c1 | 1 (inactive)
63 | O=C(NCCC1=CCCCC1)c1ccc(Cl)c([N+](=O)[O-])c1 | 1.68 (inactive)
64 | CC(C)Cn1c(N)c(C(=O)COC(=O)CN2C(=O)C3CC=CCC3C2=O)c(=O)n(C)c1=O (configuration not stated) | 0.78 (inactive)
65 | Fc1ccccc1N=C1Nc2cccc3cccc1c23 | 0.99 (inactive)
66 | COC(=O)C(=Nc1ccccc1)/C(C(=O)C(=O)N(C)c1ccccc1)=C(\O)c1ccc(Cl)cc1 | 0.95 (inactive)
67 | C/C(=N\Nc1nc(Nc2ccccc2)nc(N2CCOCC2)n1)c1cccs1 | 0.45 (inactive)
